Laboratory results: PubChem BioAssay

Experiment: small-molecule binders of probe aNOTCH3, primary screen, biochemical, small-molecule microarray, 635/667 nm fluorescence (AID 1120);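 further: probe is a biotin-tagged antibody raised against NOTCH3 rather than NOTCH3 protein; score merges spot fluorescence near 667 nm with spot signal to noise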
Conditions: higher = more signal
Molecule `C[C@@H]1ON(c2ccccc2)[C@H](c2ccccc2)[C@H]1C(=O)N1C(=O)OC[C@H]1Cc1ccccc1` has a composite z-score of -0.0057.
Molecule `COCCCNC(=O)[C@@H]1c2ccccc2C(=O)N(c2ccc(C)cn2)[C@H]1c1ccc(CO)cc1` has a composite z-score of -0.644.
With `CC(=O)NCCCC[C@@H]1NC(=O)[C@H]2C[C@@H](C(=O)NCCCCCN)[C@@H](c3cccc(OCCO)c3)N2C1=O` the composite z-score was 0.0493.
Work on `C=CCOC(=O)[C@@H]1[C@H]2C(=O)O[C@H](c3ccccc3)[C@H](c3ccccc3)N2[C@H](c2ccc(OCCOC(=O)[C@H]3C[C@H]4C(=O)N[C@@H](Cc5ccccc5)C(=O)N4[C@H]3c3cccc(OCCO)c3)cc2)[C@@]12C(=O)Nc1ccc(I)cc12` yielded a composite z-score of 0.319.
For `O=C(Nc1cc(Br)ccc1C(=O)NCc1cccc(O)c1)c1ccccc1`, the composite z-score was 0.151.
In the case of `CC(C)CCC[C@@H](C)[C@H]1CC[C@@]2(C)C3=C(CC[C@]12C)[C@@]1(C)CC[C@H](OC(=O)C(C)(C)C)C(C)(C)C1CC3` (some centres not stated), the composite z-score is reported as -0.0396.
In the case of `COC(=O)[C@@]1(Cc2ccccc2)[C@H]2c3cc(C(=O)N(C)C)n(Cc4ccc(O)c(OC)c4)c3C[C@H]2CN1C(=O)c1ccccc1`, the composite z-score is reported as 0.808.
In the case of `CC(C)C[C@H]1NC(=O)[C@H](C)NC(=O)[C@@]23C(=O)N[C@@H](Cc4ccccc4)C2[C@H](C)[C@@]2(C)O[C@H]2C3/C=C/C/C=C\CNC1=O` (some centres not stated), the composite z-score is reported as -0.227.
`NCCCCCCNC(=O)[C@H]1C[C@H]2C(=O)N3CCC[C@H]3C(=O)N2[C@H]1c1ccc(O)cc1` showed a composite z-score of -0.0362.
For `COC(=O)C(CC#Cc1ccc2c(c1)[C@]1(C(=O)N2)[C@H](c2ccc(OCCO)cc2)N2[C@H](c3ccccc3)[C@H](c3ccccc3)OC(=O)[C@H]2[C@@H]1C(=O)O)C(=O)OC`, the composite z-score was 0.328.
Molecule `O=C1O[C@H](c2ccccc2)[C@H](c2ccccc2)N2[C@H]1[C@@H](C(=O)N1CCN(c3ncccn3)CC1)[C@]1(C(=O)Nc3ccc(C#CCCO)cc31)[C@H]2c1ccc(OCCO)cc1` has a composite z-score of 0.255.
Molecule `NC(=O)NCC#Cc1ccc2c(c1)[C@]1(C(=O)N2)[C@H](c2ccc(OCCO)cc2)N2[C@H](c3ccccc3)[C@H](c3ccccc3)OC(=O)[C@H]2[C@@H]1C(=O)N1CCCCCCC1` has a composite z-score of 2.08.
`CN(C)C(=O)[C@@]1(CCS(=O)(=O)c2ccccc2)N=C(c2ccc(OCCCO)cc2)O[C@H]1c1ccccc1CN=[N+]=[N-]` gave a composite z-score of 0.167.
With `COc1ccc(CCNC(=O)[C@@H]2c3ccccc3C(=O)N(Cc3ccccc3C(F)(F)F)[C@H]2c2ccc(CO)cc2)cc1` the composite z-score was -0.246.
With `O=C1O[C@H](c2ccccc2)[C@H](c2ccccc2)N2[C@H]1[C@@H](C(=O)NC[C@H](O)c1ccccc1)[C@]1(C(=O)Nc3ccccc31)[C@H]2c1ccccc1OCCO` the composite z-score was -0.171.
Work on `C=C(CCCC)/C(=C/C[C@H](OC(=O)c1ccncc1)c1ccc(CO)o1)c1cc(C(=O)OC)ccc1OC` yielded a composite z-score of 0.201.
For `CCCCCCCCCCC(O)C1C=CC2C(=O)NC(=O)C2N1Nc1ccccn1` (configuration not stated), the composite z-score was 0.0159.
Work on `COC(=O)[C@@]1(Cc2ccc(OC)cc2)[C@H]2c3cc(C(=O)N4CCCC4)n(Cc4ccc(C)o4)c3C[C@H]2CN1C(=O)c1ccccc1` yielded a composite z-score of 0.74.
`C=C(/C(=C/C[C@@H](OC(=O)c1ccncc1)c1cccc(OCCO)c1)c1cc(C(=O)OC)ccc1OC)C(C)C` gave a composite z-score of 0.19.
Work on `CCOC(=O)C[C@H]1[C@H](OC(=O)Cc2ccc3c(c2)OCO3)[C@@H](NC(=O)c2ccccc2)c2cc(OCCCO)ccc2N1C(=O)c1ccccc1` yielded a composite z-score of -0.0573.
Molecule `CCCC=C(CCC)[C@@H](NS(=O)(=O)c1ccccc1)c1ccc(C(F)(F)F)cc1` has a composite z-score of 0.23.
Work on `C=C[C@H](C)[C@H](OC(=O)Nc1ccc(SC)cc1)c1ccc(O)c2ccccc12` yielded a composite z-score of -0.311.
For `CC1(C)[C@@H]2CC(C(O)C3C=CC4C(=O)N(c5ccccc5)C(=O)C4N3Nc3ccccc3F)=C[C@@H]1C2` (some centres not stated), the composite z-score was 0.272.
With `COC(=O)c1ccc(OC)c(/C=C\CC(CCc2ccccc2)OC(=O)c2ccncc2)c1` (configuration not stated) the composite z-score was -0.26.
`O=C1C2C=CC(C(O)c3ccc(Br)cc3)N(Nc3ccccc3)C2C(=O)N1c1ccccc1` (configuration not stated) gave a composite z-score of 0.328.
For `COCCOC(=O)N1C(=O)[C@@]2(c3cc(C#Cc4ccc(OC)cc4)ccc31)[C@H](C(=O)N1CCc3cc(OC)c(OC)cc3C1)[C@H]1C(=O)O[C@H](c3ccccc3)[C@H](c3ccccc3)N1[C@@H]2c1ccc(OCCO)cc1`, the composite z-score was 0.0271.
In the case of `C=CCC(OC(C)=O)[C@@H]1[C@@H](N(Cc2ccc(-c3cccc(C(F)(F)F)c3)o2)C(=O)c2cccc3ccccc23)c2cc(OCCCO)ccc2N1C(=O)c1ccc(-c2ccccc2)cc1` (some centres not stated), the composite z-score is reported as 0.0058.
